By AC50 is commonly meant the concentration at which the activity in the assay is half-maximal.

In PubChem BioAssay (EPA / NIEHS) one finds outcome and AC50 data, which are given here for four compounds.

Test [1] concerns the target Paired box protein Pax-6 (Homo sapiens) (UniProt P26367). Nature of the test: ATG_Pax6_CIS: Attagene CIS-FACTORIAL HepG2 Assay for human Paired Box 6 (PAX6) (AID 2282956). The note with it: HepG2 CIS-FACTORIAL PAX6 reporter transcription, RNA readout; actives raise or lower the signal. A digest of the protocol:
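Transient MRTU transfection of HepG2 → compound exposure 24 h → TriZol RNA, oligo(dT) RT → PCR, 6-FAM primer extension, HpaI cut → capillary electrophoresis; activity fitted both directions against DMSO.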

Test [2] is described as follows: ATG_PXRE_CIS: Attagene CIS-FACTORIAL HepG2 Assay for human Pregnane X Receptor Element (PXRE) (AID 2282957). To be noted: HepG2 Attagene CIS-FACTORIAL PXRE reporter, mRNA; actives raise or lower the signal. The method in brief:
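Transiently transfected HepG2 cells were dosed and incubated for 24 h. RNA was then isolated, DNase-treated, reverse-transcribed and reporter sequences amplified. Labeled, HpaI-digested fragments were quantified by capillary electrophoresis against DMSO.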

The nature of test [3]: ATG_PPRE_CIS: Attagene CIS-FACTORIAL HepG2 Assay for human Peroxisome Proliferator-activated Response Element (PPRE) (AID 2282958). The note with it: HepG2 PPRE cis-element reporter, Attagene transcription factor profiling; actives raise or lower the signal. A digest of the protocol: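 Read-out: fluorescent reporter mRNA fragments resolved by capillary electrophoresis after RT-PCR. HepG2 cells carried transiently transfected PPRE-driven cis reporter constructs and were dosed for 24 h; gain or loss of signal fitted relative to DMSO.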

Test [4] can be described thus: ATG_RORE_CIS: Attagene CIS-FACTORIAL HepG2 Assay for human RAR-related Orphan Receptor Element (RORE) (AID 2282959). The note with it: HepG2 Attagene cis-factorial RORE reporter, mRNA; actives raise or lower the signal. The method in brief: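 Readout: fluorescent reporter mRNA by RT-PCR plus capillary electrophoresis, 24 h after dosing transfected HepG2 cells. Endogenous transcription factor activity on a cis promoter element is measured. Gain or loss of signal fitted against DMSO.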

The nature of test [5]: ATG_Sox_CIS: Attagene CIS-FACTORIAL HepG2 Assay for human SRY-box transcription factor (SOX) (AID 2282960). To be noted: HepG2 Attagene cis-factorial SOX reporter, mRNA; actives raise or lower the signal. A digest of the protocol: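 Read-out: fluorescent RT-PCR products of SOX1-linked reporter transcripts resolved by capillary electrophoresis, fitted bidirectionally against DMSO. Transiently transfected HepG2 cells, 24 h after chemical exposure, endogenous transcription factor activity.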

Test [6] addresses Transcription factor Sp1 (Homo sapiens) (UniProt P08047). Kind of test: ATG_Sp1_CIS: Attagene CIS-FACTORIAL HepG2 Assay for human Specificity Protein 1 (Sp1) (AID 2282961). To be noted: HepG2 Sp1 cis-reporter transcription, actives raise or lower the signal. A digest of the protocol: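 Read-out: fluorescence of 6-FAM-labeled, HpaI-digested RT-PCR products separated by capillary electrophoresis. HepG2 cells carried transfected cis-element reporter units and were exposed to chemicals for 24 h; gain or loss of signal fitted relative to DMSO.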

Test [7] in a line: ATG_SREBP_CIS: Attagene CIS-FACTORIAL HepG2 Assay for human Sterol Regulatory Element Binding (SREBP) (AID 2282962). To be noted: HepG2 Attagene cis-factorial SREBP reporter, mRNA; actives raise or lower the signal. A digest of the protocol:
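Transfected HepG2 (cis-regulated reporter library, endogenous TFs) → compound 24 h → total RNA → oligo(dT) RT → reporter-specific PCR → FAM primer extension, HpaI cut → CE fluorescence. Fit bidirectional vs DMSO.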

Test [8] has as its target Signal transducer and activator of transcription 3 (Homo sapiens) (UniProt P40763). Kind of test: ATG_STAT3_CIS: Attagene CIS-FACTORIAL HepG2 Assay for human Signal Transducer and Activator of Transcription 3 (STAT3) (AID 2282963). The note with it: HepG2, Attagene cis-factorial STAT3 reporter transcription; actives raise or lower the signal. The method in brief:
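After a 24 h compound incubation, total RNA from MRTU-transfected HepG2 cells was converted to cDNA and reporter sequences PCR-amplified, labelled and profiled by capillary electrophoresis. Gain and loss of signal were referenced to DMSO.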

Test [9] can be described thus: ATG_TA_CIS: Attagene CIS-FACTORIAL HepG2 Assay for human TA Basal Promoter (AID 2282964). The note with it: HepG2 Attagene CIS-factorial TA basal promoter reporter; actives raise or lower the signal. The method in brief: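 Fluorescence from labelled RT-PCR reporter fragments, separated by capillary electrophoresis, gives the signal. Cells: HepG2 transiently carrying multiple reporter units, 24 h chemical dosing. Gain or loss relative to DMSO.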

A short description of test [10]: ATG_TCF_b_cat_CIS: Attagene CIS-FACTORIAL HepG2 Assay for human T-Cell-Factor with beta-catenin (TCF/b-cat) (AID 2282965). To be noted: HepG2 TCF/beta-catenin cis-reporter transcription, actives raise or lower the signal. A digest of the protocol:
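Measured: reporter mRNA in HepG2 transiently transfected with cis-promoter reporter units, 24 h after chemical addition. Fitting was bidirectional, DMSO as negative control.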

Test [11] can be described thus: ATG_TAL_CIS: Attagene CIS-FACTORIAL HepG2 Assay for human TAL Basal Promoter (AID 2282966).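 Note: background control endpoint measuring basal TAL promoter reporter mRNA not a specific factor.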 To be noted: HepG2 Attagene cis-factorial TAL promoter reporter; actives raise or lower the signal. A digest of the protocol: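 Readout: reporter mRNA, fluorescence by CE. System: HepG2, transient multi-reporter transfection, endogenous TF activity. Exposure: 24 h. Analysis: bidirectional, DMSO-normalized; background control.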

The nature of test [12]: ATG_TGFb_CIS: Attagene CIS-FACTORIAL HepG2 Assay for human Transforming Growth Factor (TGF) (AID 2282967). To be noted: HepG2 Attagene CIS TGFb reporter, mRNA transcription; actives raise or lower the signal. A digest of the protocol:
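Bidirectional fitting relative to DMSO gave the endpoint. Underlying data: reporter mRNA from HepG2 cells carrying transiently transfected cis-regulated reporter constructs, harvested 24 h after dosing and analyzed by RT-PCR and capillary electrophoresis.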

A short description of test [13]: ATG_VDRE_CIS: Attagene CIS-FACTORIAL HepG2 Assay for human Vitamin D Receptor Element (VDRE) (AID 2282968). To be noted: HepG2 VDRE cis-reporter transcription, actives raise or lower the signal. The method in brief:
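In transiently transfected HepG2 liver cells, gain or loss of reporter mRNA after 24 h exposure is scored relative to DMSO, using fluorescence detection by capillary electrophoresis of RT-PCR products.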

Test [14] addresses Nuclear receptor subfamily 1 group I member 3 (Homo sapiens) (UniProt Q14994). Kind of test: ATG_CAR_TRANS: Attagene TRANS-FACTORIAL HepG2 Assay for human Constitutive Androstane Receptor (CAR) (AID 2282969; active = hit-call score of the fitted dose curve at least 0.9, where 1 is the maximum;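 note: activators raise reporter mRNA above DMSO so AC50 marks induction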). The note with it: HepG2 Attagene TRANS-FACTORIAL CAR reporter. The method in brief:
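Readout is reporter mRNA induction, quantified by fluorescent primer extension and capillary electrophoresis after RT-PCR. Cells were HepG2 transiently carrying chimeric NR-Gal4 constructs with GAL4-UAS reporters, treated for 24 h; activity scored upward from DMSO.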

Test [15] has as its target X-box-binding protein 1 (Homo sapiens) (UniProt P17861). Kind of test: ATG_Xbp1_CIS: Attagene CIS-FACTORIAL HepG2 Assay for human X-box Binding Protein 1 (XBP1) (AID 2282972). To be noted: HepG2 XBP1 cis-element reporter, Attagene multiplex; actives raise or lower the signal. A digest of the protocol:
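HepG2, transient MRTU transfection (cis-promoter driven), 24 h compound exposure. Total RNA → oligo(dT) RT → PCR → 6-FAM labeling → HpaI cut → CE. Bidirectional fit vs DMSO.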

Test [16] addresses Estrogen receptor (Homo sapiens) (UniProt P03372). Kind of test: ATG_ERa_TRANS: Attagene TRANS-FACTORIAL HepG2 Assay for human Estrogen Receptor alpha (ERa) (AID 2282970; active = hit-call score of the fitted dose curve at least 0.9, where 1 is the maximum). To be noted: HepG2 Attagene TRANS ERa GAL4 reporter, mRNA. A digest of the protocol:
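Transactivation via ERa-Gal4 chimera in HepG2; 24 hour incubation; reporter mRNA detected by fluorescence RT-PCR and capillary electrophoresis.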

Test [17] is described as follows: ATG_M_19_TRANS: Attagene TRANS-FACTORIAL HepG2 Assay for M19 Transcription Factor (Internal Marker) (AID 2282974; active = hit-call score of the fitted dose curve at least 0.9, where 1 is the maximum). To be noted: HepG2 Attagene TRANS-FACTORIAL M19 internal marker reporter. The method in brief:
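24 h chemical exposure of transiently transfected HepG2 (MRTU library). RNA → oligo(dT) RT → PCR → 6-FAM labelling → HpaI cut → CE fluorescence. Positive-direction fit vs DMSO baseline; background internal-marker readout.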

Test [18] can be described thus: ATG_GAL4_TRANS: Attagene TRANS-FACTORIAL HepG2 Assay for GAL4 (Internal Marker) (AID 2282976; active = hit-call score of the fitted dose curve at least 0.9, where 1 is the maximum). The note with it: HepG2 Attagene TRANS GAL4 internal marker reporter. The method in brief:
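Fluorescence from capillary electrophoresis of labelled RT-PCR products quantifies reporter mRNA induction after 24 h dosing of HepG2 cells carrying transfected GAL4-UAS reporter transcription units. Vehicle DMSO serves as baseline.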

Test [19] deals with Estrogen-related receptor gamma (Homo sapiens) (UniProt P62508). Kind of test: ATG_ERRg_TRANS: Attagene TRANS-FACTORIAL HepG2 Assay for human Estrogen-Related Receptor gamma (ERRg) (AID 2282977; active = hit-call score of the fitted dose curve at least 0.9, where 1 is the maximum;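 note: hits increase reporter signal over DMSO so potencies reflect activators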). To be noted: HepG2 Attagene TRANS reporter, ERRg transactivation. A digest of the protocol:
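HepG2 cells transiently transfected with multiplexed GAL4-UAS reporter units and chimeric NR-Gal4 constructs were exposed to test chemicals for 24 h. Reporter mRNA was measured by RT-PCR, 6-FAM primer extension, HpaI digestion and capillary electrophoresis; gain-of-signal versus DMSO.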

In test [20] the target is Steroid hormone receptor ERR1 (Homo sapiens) (UniProt P11474). Nature of the test: ATG_ERRa_TRANS: Attagene TRANS-FACTORIAL HepG2 Assay for human Estrogen-Related Receptor alpha (ERRa) (AID 2282971; active = hit-call score of the fitted dose curve at least 0.9, where 1 is the maximum). The note with it: HepG2 Attagene TRANS reporter, ERRa transactivation. A digest of the protocol:
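HepG2 cells were transiently transfected with multiple GAL4-UAS reporter units, then dosed with compound for 24 h. Total RNA was reverse-transcribed, reporter cDNA PCR-amplified and fluorescently labelled, and fragments resolved by capillary electrophoresis; induction was compared with DMSO.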

The structures appear in SMILES notation. Records with an inconclusive call do not appear. Activity calls are given as the source filed them. Rule for the calls, unless noted: active = hit-call score of the fitted dose curve at least 0.9, where 1 is the maximum; inactive = score below 0.9.

Chain of Estrogen receptor (Homo sapiens) (P03372 whole entry, looked up, the tested form may be a part): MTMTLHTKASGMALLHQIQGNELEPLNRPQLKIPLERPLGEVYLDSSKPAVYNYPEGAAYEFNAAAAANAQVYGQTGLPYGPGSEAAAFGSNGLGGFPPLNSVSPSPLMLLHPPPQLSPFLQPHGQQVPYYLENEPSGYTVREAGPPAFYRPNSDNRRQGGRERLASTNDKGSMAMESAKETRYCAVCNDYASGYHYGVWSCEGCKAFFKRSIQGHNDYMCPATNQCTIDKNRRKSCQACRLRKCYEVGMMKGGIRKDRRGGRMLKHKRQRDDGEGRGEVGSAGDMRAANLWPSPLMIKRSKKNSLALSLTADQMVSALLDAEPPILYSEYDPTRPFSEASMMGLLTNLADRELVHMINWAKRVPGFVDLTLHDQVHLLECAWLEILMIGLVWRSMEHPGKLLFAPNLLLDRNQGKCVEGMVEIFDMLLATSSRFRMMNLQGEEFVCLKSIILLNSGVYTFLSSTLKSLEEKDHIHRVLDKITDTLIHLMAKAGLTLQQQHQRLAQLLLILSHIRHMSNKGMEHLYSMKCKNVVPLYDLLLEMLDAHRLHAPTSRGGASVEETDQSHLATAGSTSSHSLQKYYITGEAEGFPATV
Chain of Estrogen-related receptor gamma (Homo sapiens) (P62508 whole entry, looked up, the tested form may be a part): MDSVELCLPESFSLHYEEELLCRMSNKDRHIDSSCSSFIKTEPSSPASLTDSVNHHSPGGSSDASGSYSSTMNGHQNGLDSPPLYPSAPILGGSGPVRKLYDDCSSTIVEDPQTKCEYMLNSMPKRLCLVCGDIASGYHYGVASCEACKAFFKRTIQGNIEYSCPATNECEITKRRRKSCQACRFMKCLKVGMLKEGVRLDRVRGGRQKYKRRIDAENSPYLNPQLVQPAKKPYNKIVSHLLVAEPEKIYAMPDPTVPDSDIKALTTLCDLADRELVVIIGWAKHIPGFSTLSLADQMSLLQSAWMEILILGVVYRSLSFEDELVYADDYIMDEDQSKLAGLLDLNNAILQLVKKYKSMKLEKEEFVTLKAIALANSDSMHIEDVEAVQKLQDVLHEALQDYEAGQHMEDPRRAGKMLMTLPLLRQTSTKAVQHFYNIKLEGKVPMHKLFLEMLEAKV
Chain of Signal transducer and activator of transcription 3 (Homo sapiens) (P40763 whole entry, looked up): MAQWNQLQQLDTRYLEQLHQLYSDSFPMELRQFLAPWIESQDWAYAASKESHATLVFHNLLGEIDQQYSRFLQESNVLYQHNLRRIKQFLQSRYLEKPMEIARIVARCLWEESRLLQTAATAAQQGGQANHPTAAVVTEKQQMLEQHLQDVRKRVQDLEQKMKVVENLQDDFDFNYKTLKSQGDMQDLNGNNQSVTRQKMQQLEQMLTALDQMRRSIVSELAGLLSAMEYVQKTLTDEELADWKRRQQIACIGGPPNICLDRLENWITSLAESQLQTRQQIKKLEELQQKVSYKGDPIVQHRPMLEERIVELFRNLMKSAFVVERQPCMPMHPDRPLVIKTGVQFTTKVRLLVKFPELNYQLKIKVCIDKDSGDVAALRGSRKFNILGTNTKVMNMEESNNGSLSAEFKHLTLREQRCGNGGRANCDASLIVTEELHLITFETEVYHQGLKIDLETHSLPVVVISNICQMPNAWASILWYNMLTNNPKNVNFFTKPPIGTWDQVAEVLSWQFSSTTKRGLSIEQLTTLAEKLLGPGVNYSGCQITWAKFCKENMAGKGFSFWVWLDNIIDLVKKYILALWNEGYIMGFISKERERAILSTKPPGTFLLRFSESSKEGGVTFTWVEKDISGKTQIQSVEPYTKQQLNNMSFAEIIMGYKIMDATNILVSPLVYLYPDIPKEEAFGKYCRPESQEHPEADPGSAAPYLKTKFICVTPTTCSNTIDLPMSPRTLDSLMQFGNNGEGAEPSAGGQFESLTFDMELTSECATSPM
Chain of Transcription factor Sp1 (Homo sapiens) (P08047 whole entry, looked up): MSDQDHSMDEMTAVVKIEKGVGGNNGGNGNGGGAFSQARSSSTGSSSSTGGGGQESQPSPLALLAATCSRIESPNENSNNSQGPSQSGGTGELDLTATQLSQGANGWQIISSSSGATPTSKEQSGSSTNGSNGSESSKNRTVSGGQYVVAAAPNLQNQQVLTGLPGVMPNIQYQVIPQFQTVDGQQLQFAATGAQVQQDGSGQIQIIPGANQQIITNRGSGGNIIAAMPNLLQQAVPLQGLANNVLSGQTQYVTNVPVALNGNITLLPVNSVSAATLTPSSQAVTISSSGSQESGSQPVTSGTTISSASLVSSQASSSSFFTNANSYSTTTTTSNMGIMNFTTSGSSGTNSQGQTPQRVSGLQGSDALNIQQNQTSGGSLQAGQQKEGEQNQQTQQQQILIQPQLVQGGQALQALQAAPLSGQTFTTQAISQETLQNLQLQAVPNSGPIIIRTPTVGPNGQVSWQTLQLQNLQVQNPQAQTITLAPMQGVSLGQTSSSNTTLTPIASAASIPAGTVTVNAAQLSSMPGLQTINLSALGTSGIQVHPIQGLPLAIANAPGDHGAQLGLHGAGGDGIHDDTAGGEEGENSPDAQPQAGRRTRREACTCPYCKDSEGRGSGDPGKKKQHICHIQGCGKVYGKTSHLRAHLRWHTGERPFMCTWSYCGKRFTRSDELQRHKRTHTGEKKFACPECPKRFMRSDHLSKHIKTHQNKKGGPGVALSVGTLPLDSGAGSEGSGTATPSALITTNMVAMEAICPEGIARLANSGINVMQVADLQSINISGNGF
Chain of Paired box protein Pax-6 (Homo sapiens) (P26367 whole entry, looked up): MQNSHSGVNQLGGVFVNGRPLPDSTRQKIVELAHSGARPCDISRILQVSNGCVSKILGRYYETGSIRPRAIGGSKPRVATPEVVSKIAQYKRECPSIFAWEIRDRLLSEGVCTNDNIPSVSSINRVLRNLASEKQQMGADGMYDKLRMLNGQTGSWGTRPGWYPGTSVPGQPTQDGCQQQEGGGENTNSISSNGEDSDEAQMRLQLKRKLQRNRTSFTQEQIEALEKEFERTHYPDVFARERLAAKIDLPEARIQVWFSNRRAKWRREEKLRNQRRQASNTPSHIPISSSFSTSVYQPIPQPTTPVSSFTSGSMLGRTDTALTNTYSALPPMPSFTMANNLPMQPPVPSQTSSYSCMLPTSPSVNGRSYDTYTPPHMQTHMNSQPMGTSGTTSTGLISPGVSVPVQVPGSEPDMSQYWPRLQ
Chain of X-box-binding protein 1 (Homo sapiens) (P17861 whole entry, looked up): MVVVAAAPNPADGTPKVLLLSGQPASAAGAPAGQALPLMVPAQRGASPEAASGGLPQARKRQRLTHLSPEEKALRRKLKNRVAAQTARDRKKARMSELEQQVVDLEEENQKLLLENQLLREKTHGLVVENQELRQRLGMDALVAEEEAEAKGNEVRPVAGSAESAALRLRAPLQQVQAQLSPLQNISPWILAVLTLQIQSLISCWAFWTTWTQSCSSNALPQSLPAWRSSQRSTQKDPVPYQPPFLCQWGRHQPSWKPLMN
Chain of Steroid hormone receptor ERR1 (Homo sapiens) (P11474 whole entry, looked up, the tested form may be a part): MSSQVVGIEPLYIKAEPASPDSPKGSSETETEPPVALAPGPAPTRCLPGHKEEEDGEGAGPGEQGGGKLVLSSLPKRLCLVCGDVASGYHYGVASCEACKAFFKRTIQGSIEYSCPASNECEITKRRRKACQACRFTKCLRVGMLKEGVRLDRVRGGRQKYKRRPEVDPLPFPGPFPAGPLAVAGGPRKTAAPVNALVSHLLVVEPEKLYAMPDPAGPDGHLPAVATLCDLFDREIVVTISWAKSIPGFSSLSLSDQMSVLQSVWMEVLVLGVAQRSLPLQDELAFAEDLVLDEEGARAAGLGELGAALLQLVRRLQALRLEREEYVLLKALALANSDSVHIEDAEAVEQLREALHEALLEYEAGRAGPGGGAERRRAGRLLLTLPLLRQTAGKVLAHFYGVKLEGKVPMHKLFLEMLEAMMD
Chain of Nuclear receptor subfamily 1 group I member 3 (Homo sapiens) (Q14994 whole entry, looked up, the tested form may be a part): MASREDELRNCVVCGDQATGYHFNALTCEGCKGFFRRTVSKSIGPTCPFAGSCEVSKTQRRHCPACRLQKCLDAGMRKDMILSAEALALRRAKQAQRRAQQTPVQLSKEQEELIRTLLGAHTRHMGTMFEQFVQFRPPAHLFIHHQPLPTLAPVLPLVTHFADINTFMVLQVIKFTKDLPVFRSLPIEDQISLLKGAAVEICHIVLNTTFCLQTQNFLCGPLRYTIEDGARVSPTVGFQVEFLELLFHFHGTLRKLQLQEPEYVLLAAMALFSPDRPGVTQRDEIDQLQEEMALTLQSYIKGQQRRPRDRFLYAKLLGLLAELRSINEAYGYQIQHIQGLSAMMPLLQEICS

For `CCOc1ccc(N)c([N+](=O)[O-])c1`, the compound was called inactive in [1], in test [2], in test [3], in [4], in [5] and in test [6]. The compound was called inactive in test [7], in test [8], in test [9], in test [10], in test [11] and in [12]. Further, the call in test [13], in [14] and in test [15] was inactive.
As for `CCc1c(C(=O)O)c(=O)cnn1-c1ccc(Cl)cc1`, the outcome in test [1], in [3], in [4], in test [5], in [6] and in test [7] was inactive. Moreover, the result in test [8], in test [9], in test [10], in test [11], in test [12] and in [13] was inactive. Also, the compound was classed as inactive in test [16], in [17], in test [18] and in [19]. For the same compound, the AC50 in [2] was 52.3 µM (active).
As for `CCN(CCC#N)c1ccc(N=Nc2c(Cl)cc([N+](=O)[O-])cc2Cl)cc1`, the compound was called inactive in [1], in test [3], in [4], in test [5], in [6] and in [7]. The call in test [8], in test [9], in test [10], in test [11], in test [12] and in test [15] was inactive. In addition, the result in test [19] was inactive. In addition, the AC50 in test [2] was 1.67 µM (active); in test [16], 4.92 µM (active).
With `O=C(c1ccccc1)c1ccc(O)c(O)c1O`, the result in test [1], in [3], in [4], in test [5], in test [6] and in test [7] was inactive. The compound was called inactive in test [8], in test [9], in test [10], in [12], in test [13] and in [20]. Also, the compound was classed as inactive in test [18] and in test [19]. Also, the AC50 in test [2] is 26.9 µM (active); in test [16], 27.3 µM (active).
